Data on 16 compounds can be found in PubChem BioAssay (NCATS).

Unmarked numbers belong to inactive results. Inconclusive results are not listed. The source made the active and inactive calls. Unless noted, calls come from the whole dose curve; as a rule, active = well fitted curve in the direction sought with a large enough effect; inconclusive = small, poorly fitted or top-dose-only effect, or another doubt; inactive = no such curve, though single readings can be large; an effect the other way counts as inactive or inconclusive.

In one test the test system is C33A. In words: Primary qHTS to identify gynecologic anti-cancer compounds using libraries of approved drugs and bioactive compounds (AID 1345084). Note: nearly all actives have a fitted effect of over 55% in size. Note: potency is the fitted concentration of half-maximal effect. The conditions noted are these: Gynecologic cancer cell panel viability, ATPlite luminescence, 48 h; series mostly up to 57.5 µM. In short, it runs like this: (§1)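 48 h compound exposure at 37 C, 5% CO2; five-point qHTS. ATPlite luminescence readout of cell ATP.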

In a further test the test system is CAOV3. The test is described as above. The conditions noted are these: Gynecologic cancer cell panel viability, ATPlite luminescence, 48 h; series mostly up to 57.5 µM. Put shortly:
as §1

For the next test, the system named is CASKI. The test is described as above. The conditions noted are these: Gynecologic cancer cell panel viability, ATPlite luminescence, 48 h; series mostly up to 57.5 µM. In short, it runs like this:
as §1
On the technique in general: ATP-based viability assays read luminescence as a measure of living cells.

Another test deals with Es-2. Described as above. The conditions noted are these: Gynecologic cancer cell panel viability, ATPlite luminescence, 48 h; series mostly up to 57.5 µM. In short, it runs like this:
as §1

A further test deals with HeLa. Described as above. The conditions noted are these: Gynecologic cancer cell panel viability, ATPlite luminescence, 48 h; series mostly up to 57.5 µM. In short, it runs like this:
as §1

A further test has as its system Hek293T. The test is described as above. The conditions noted are these: Gynecologic cancer cell panel viability, ATPlite luminescence, 48 h, control line for the selectivity index; series mostly up to 57.5 µM. In short, it runs like this: as §1
A further test concerns JEG-3. The description is as above. The conditions noted are these: Gynecologic cancer cell panel viability, ATPlite luminescence, 48 h; series mostly up to 57.5 µM. In short, it runs like this:
as §1

Another test concerns OV90. The test is described as above. The conditions noted are these: Gynecologic cancer cell panel viability, ATPlite luminescence, 48 h; series mostly up to 57.5 µM. Put shortly: as §1
For a further test, the system named is PA-1. Described as above. The conditions noted are these: Gynecologic cancer cell panel viability, ATPlite luminescence, 48 h; series mostly up to 57.5 µM. In short, it runs like this:
as §1

Another test concerns Tov-21-G. The description is as above. The conditions noted are these: Gynecologic cancer cell panel viability, ATPlite luminescence, 48 h; series mostly up to 57.5 µM. In short, it runs like this: as §1
The next test deals with Tov112D. The description is as above. The conditions noted are these: Gynecologic cancer cell panel viability, ATPlite luminescence, 48 h; series mostly up to 57.5 µM. Put shortly:
as §1

Test [1] can be described thus: Drug repurposing screens with cells derived from glioblastoma tumor samples (AID 1345199). For activity, negative = cell killing: % is set by controls: 0 for no effect and ±100 for the full control effect. Note: nearly all actives have a fitted effect of over 40% in size. Note: potency is the fitted concentration of half-maximal effect. The conditions noted are these: GBM patient neurospheres viability, ATP luminescence, 48 h. Put shortly:
(§2)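 Primary testing used CD133+ neurospheres from four GBM patients, seven concentrations, 48 h exposure and ATP-based viability; confirmation added three slower-growing patient lines.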

A further test has as its system astro. Described as above. The conditions noted are these: viability, ATP luminescence, 48 h; series mostly up to 45.9 µM. In short, it runs like this: as §2
Test [2] addresses Nuclear receptor subfamily 1 group I member 2 (Rattus norvegicus) (UniProt Q9R1A7). In words: qHTS assay for small molecule activators of the rat pregnane X receptor (rPXR) signaling pathway (AID 651751; call rule not given here; note: 0% is about no effect). The conditions noted are these: rPXR reporter cells, luciferase (One-Glo), 24 h. (qHTS replaces the single test concentration by a dilution series.)
A short description of test [3]: qHTS assay for small molecule activators of the human pregnane X receptor (PXR) signaling pathway (AID 720659; call rule not given here; note: 0% is about no effect).
Another test has as its system SKOV3. As to the kind of experiment: Primary qHTS to identify gynecologic anti-cancer compounds using libraries of approved drugs and bioactive compounds (AID 1345084). Note: nearly all actives have a fitted effect of over 55% in size. Note: potency is the fitted concentration of half-maximal effect. The conditions noted are these: Gynecologic cancer cell panel viability, ATPlite luminescence, 48 h; series mostly up to 57.5 µM. Put shortly: as §1
Setting [4] is: at 91.6 µM (top of the series), tumour line B.
[5] abbreviates: at 91.6 µM (top of the series), tumour line D.
Where [6] appears, read: at 45.9 µM (top of the series), tumour line B.
The mark [7] stands for this setting: at 45.9 µM (top of the series), tumour line D.
Setting [8] is: at 46 µM (top of the series), tumour line A.
Setting [9] is: at 108 µM (top of the series), tumour line B.
Setting [10] is: at 108 µM (top of the series), tumour line D.

Chain of Nuclear receptor subfamily 1 group I member 2 (Rattus norvegicus) (Q9R1A7 whole entry, looked up): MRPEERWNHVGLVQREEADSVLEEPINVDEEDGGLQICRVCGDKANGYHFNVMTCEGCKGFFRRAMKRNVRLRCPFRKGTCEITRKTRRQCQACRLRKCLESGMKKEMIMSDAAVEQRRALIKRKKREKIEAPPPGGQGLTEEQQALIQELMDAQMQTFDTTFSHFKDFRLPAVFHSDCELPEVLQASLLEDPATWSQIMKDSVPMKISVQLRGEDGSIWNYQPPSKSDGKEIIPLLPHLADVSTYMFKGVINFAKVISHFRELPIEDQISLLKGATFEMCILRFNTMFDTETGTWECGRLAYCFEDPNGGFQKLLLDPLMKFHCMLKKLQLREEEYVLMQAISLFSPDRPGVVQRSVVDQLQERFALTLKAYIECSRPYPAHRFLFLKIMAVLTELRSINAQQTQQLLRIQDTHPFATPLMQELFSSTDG

As to `CN(C)CCc1c[nH]c2cccc(O)c12`, the Potency entry in the test with C33A, with CAOV3, with CASKI, in the test on Es-2, in the test with HeLa and in the test on Hek293T was “inactive” each time. For the same compound, the Potency result in the test on JEG-3, in the test with OV90, in the test with PA-1, in the test on Tov-21-G and with Tov112D was “inactive” each time. For the same compound, the activity, negative = cell killing in test [1] (setting [4]) was -8.47%; in test [1] (setting [5]) it was -23.4%.

Consider `CC1N=C(N)OC1c1ccccc1` (stereo unspecified), for which the Potency entry in the test on C33A, in the test on CAOV3, in the test on CASKI, in the test with Es-2, in the test on HeLa and in the test on Hek293T was “inactive” each time. Besides, the Potency entry with JEG-3, in the test on PA-1, in the test on Tov-21-G and with Tov112D was “inactive” in each case. In addition, the activity, negative = cell killing in test [1] (setting [4]) was -8.97%; in test [1] (setting [5]), -16.1%. Besides, in test [1] (tumour line A), the Potency is 50.1 µM (active).

With `C[C@H]1C(=O)O[C@@H]2CCN3CC=C(COC(=O)[C@](C)(O)[C@]1(C)O)[C@H]23`, the Potency result in the test with C33A, with CAOV3, in the test with CASKI, in the test on Es-2, in the test with HeLa and in the test on Hek293T was “inactive” throughout. For the same compound, the Potency entry in the test with JEG-3, in the test with OV90, with PA-1, in the test on Tov-21-G, in the test with Tov112D and in the test on astro was “inactive” throughout. Besides, the activity, negative = cell killing was -12.9% in test [1] (setting [6]), -22.3% in test [1] (setting [7]) and -27.9% in test [1] (setting [8]). For the same compound, in test [2], the max response was 0.678%. The outcome in test [3] was inactive.

In the case of `COc1cc(CC(C)N)cc2c1OCO2` (stereo unspecified), the Potency entry in the test on C33A, with CAOV3, in the test with CASKI, in the test on Es-2, in the test with HeLa and in the test on Hek293T was “inactive” in each case. The Potency result in the test with JEG-3, with OV90, in the test with PA-1, in the test on Tov-21-G and in the test with Tov112D was “inactive” each time. The activity, negative = cell killing in test [1] (setting [9]) is -12.8%. In [1] (tumour line A), the Potency is 35.5 µM (active).

On to `CC(C)(O)C(Cl)(Cl)Cl`, for which the Potency result with C33A, in the test with CAOV3, in the test on CASKI, in the test with Es-2, in the test on HeLa and with Hek293T was “inactive” throughout. In addition, the Potency entry in the test with JEG-3, in the test with OV90, with PA-1, in the test with SKOV3, in the test on Tov-21-G and with Tov112D was “inactive” throughout. In addition, the Potency entry in the test on astro was “inactive”. Further, the activity, negative = cell killing in [1] (setting [6]) is 4%; in [1] (setting [7]), 6.2%.

Turning to `CCOC(=O)NC(C)(C)Cc1ccc(Cl)cc1`, the Potency entry in the test on C33A, with CAOV3, in the test with CASKI, in the test on Es-2, in the test on HeLa and with Hek293T was “inactive” each time. Besides, the Potency entry in the test on JEG-3, in the test with OV90, in the test on PA-1, in the test with Tov-21-G and in the test with Tov112D was “inactive” in each case. For the same compound, the activity, negative = cell killing was 0.659% in [1] (setting [6]) and -16.7% in test [1] (setting [7]).

With `COc1ccc(OC)c(CC(C)N)c1` (stereo unspecified), the Potency entry in the test with C33A, with CAOV3, with CASKI, with Es-2, with HeLa and in the test with Hek293T was “inactive” each time. For the same compound, the Potency entry in the test on JEG-3, in the test on OV90, in the test on PA-1, with Tov-21-G and in the test with Tov112D was “inactive” throughout. The activity, negative = cell killing in [1] (setting [9]) was -6.52%; in [1] (setting [10]), -16.6%.

In the case of `CC(C(O)c1ccccc1)N(C)C/C=C/c1ccccc1` (stereo unspecified), the Potency entry in the test with C33A, with CAOV3, in the test with CASKI, in the test with Es-2, in the test on HeLa and with Hek293T was “inactive” each time. For the same compound, the Potency entry with JEG-3, in the test with PA-1, with SKOV3, in the test on Tov-21-G and with Tov112D was “inactive” throughout.

For the compound `Clc1ccc(CO/N=C(\Cn2ccnc2)c2ccc(Cl)cc2Cl)c(Cl)c1`, the Potency result in the test on C33A, with CAOV3, in the test on CASKI, in the test on Es-2, in the test with HeLa and with Hek293T was “inactive” in each case. For the same compound, the Potency entry in the test with JEG-3, with SKOV3, in the test on Tov-21-G and in the test with Tov112D was “inactive” in each case. Further, the values for the Potency in [1] (tumour line A) and in [1] (tumour line D) were 2.82 µM (active) and 11.2 µM (active), respectively.

Regarding `C1CN2CCC1CC2`, the Potency result in the test on C33A, in the test with CAOV3, in the test with CASKI, in the test with Es-2, with HeLa and in the test on Hek293T was “inactive” each time. The Potency entry in the test on JEG-3, with PA-1, in the test on Tov-21-G and with Tov112D was “inactive” each time. Besides, the Potency in the test with OV90 is 25.1 µM (active).

For the compound `CN(C)CCc1c[nH]c2ccccc12`, the Potency entry with C33A, with CAOV3, in the test with CASKI, in the test on Es-2, in the test on HeLa and with Hek293T was “inactive” each time. The Potency entry in the test on JEG-3, in the test on OV90, with PA-1, in the test with SKOV3, in the test with Tov-21-G and in the test on Tov112D was “inactive” each time. The Potency result in the test on astro was “inactive”. In addition, the values for the activity, negative = cell killing in test [1] (setting [9]) and in test [1] (setting [10]) were -3.73% and -2.02%, respectively.

As to `C[C@]12Cc3nonc3C[C@@H]1CC[C@@H]1[C@@H]2CC[C@@]2(C)[C@H]1CC[C@]2(C)O`, the Potency result in the test on C33A, with CASKI, in the test on Es-2, with Hek293T, in the test with JEG-3 and in the test on OV90 was “inactive” each time. The Potency result in the test with SKOV3, in the test with Tov-21-G and with Tov112D was “inactive” each time. Also, the Potency was 2.82 µM (active) with HeLa and 12.6 µM (active) in test [1] (tumour line A). Also, in test [1] (setting [6]), the activity, negative = cell killing is -26.1%.

For the compound `CN(C)CCc1c[nH]c2ccc(O)cc12`, the Potency entry with C33A, in the test with CASKI, in the test on Es-2, in the test on HeLa, in the test on Hek293T and with JEG-3 was “inactive” each time. In addition, the Potency entry with OV90, with PA-1, in the test on SKOV3, with Tov-21-G, with Tov112D and with astro was “inactive” each time. Besides, the results for the activity, negative = cell killing in [1] (setting [4]) and in test [1] (setting [5]) were -5.09% and -23.3%, respectively.

Consider `COc1cc(N)c(Cl)cc1C(=O)NC1CN2CCC1CC2` (stereo unspecified), for which the Potency entry with C33A, with CASKI, in the test with Es-2, in the test on HeLa, with Hek293T and in the test on JEG-3 was “inactive” throughout. Besides, the Potency result in the test with OV90, with PA-1, in the test with SKOV3, with Tov-21-G and in the test on Tov112D was “inactive” in each case. Also, the activity, negative = cell killing is -1.32% in test [1] (setting [6]) and 1.82% in test [1] (setting [7]).

Regarding `COP(=O)(OC)C(O)C(Cl)(Cl)Cl` (stereo unspecified), the Potency entry in the test on C33A, in the test with CASKI, in the test with Es-2, in the test with HeLa, in the test with Hek293T and in the test with JEG-3 was “inactive” each time. For the same compound, the Potency entry in the test with OV90, in the test with PA-1, in the test on SKOV3, with Tov-21-G, in the test with Tov112D and in the test on astro was “inactive” in each case. Further, the activity, negative = cell killing was -5.86% in test [1] (setting [6]), -9.43% in test [1] (setting [7]) and -20.1% in test [1] (setting [8]). For the same compound, the max response in test [2] was 3.3%.

Regarding `O=C(NC(=O)c1c(F)cccc1F)Nc1cc(Cl)c(OC(F)(F)C(F)C(F)(F)F)cc1Cl` (stereo unspecified), the Potency result in the test with C33A, with CAOV3, with CASKI, in the test with Es-2, with HeLa and in the test on JEG-3 was “inactive” throughout. Besides, the Potency result in the test with OV90, in the test on PA-1, with Tov-21-G, in the test with Tov112D and in the test with astro was “inactive” in each case. Besides, the activity, negative = cell killing was -8.74% in test [1] (setting [6]) and -27.5% in test [1] (setting [7]). In test [1] (tumour line A), the Potency was 7.94 µM (active). In addition, the max response in [2] is 0.749%.
